± gives the standard deviation of the averaged measurements. Targets with the largest changes are over-represented here; the source holds about 6,200 in all.
How the values were obtained:
Experiment in all cases: NP40-soluble protein abundance relative to vehicle (solubility fold change) (ratio); higher = more soluble protein in presence of AMP-PNP
A0A087WUT6|O60841 = target: T1, A0A087WUT6|O60841 (UniProt O60841)
T1 sequence (whole entry): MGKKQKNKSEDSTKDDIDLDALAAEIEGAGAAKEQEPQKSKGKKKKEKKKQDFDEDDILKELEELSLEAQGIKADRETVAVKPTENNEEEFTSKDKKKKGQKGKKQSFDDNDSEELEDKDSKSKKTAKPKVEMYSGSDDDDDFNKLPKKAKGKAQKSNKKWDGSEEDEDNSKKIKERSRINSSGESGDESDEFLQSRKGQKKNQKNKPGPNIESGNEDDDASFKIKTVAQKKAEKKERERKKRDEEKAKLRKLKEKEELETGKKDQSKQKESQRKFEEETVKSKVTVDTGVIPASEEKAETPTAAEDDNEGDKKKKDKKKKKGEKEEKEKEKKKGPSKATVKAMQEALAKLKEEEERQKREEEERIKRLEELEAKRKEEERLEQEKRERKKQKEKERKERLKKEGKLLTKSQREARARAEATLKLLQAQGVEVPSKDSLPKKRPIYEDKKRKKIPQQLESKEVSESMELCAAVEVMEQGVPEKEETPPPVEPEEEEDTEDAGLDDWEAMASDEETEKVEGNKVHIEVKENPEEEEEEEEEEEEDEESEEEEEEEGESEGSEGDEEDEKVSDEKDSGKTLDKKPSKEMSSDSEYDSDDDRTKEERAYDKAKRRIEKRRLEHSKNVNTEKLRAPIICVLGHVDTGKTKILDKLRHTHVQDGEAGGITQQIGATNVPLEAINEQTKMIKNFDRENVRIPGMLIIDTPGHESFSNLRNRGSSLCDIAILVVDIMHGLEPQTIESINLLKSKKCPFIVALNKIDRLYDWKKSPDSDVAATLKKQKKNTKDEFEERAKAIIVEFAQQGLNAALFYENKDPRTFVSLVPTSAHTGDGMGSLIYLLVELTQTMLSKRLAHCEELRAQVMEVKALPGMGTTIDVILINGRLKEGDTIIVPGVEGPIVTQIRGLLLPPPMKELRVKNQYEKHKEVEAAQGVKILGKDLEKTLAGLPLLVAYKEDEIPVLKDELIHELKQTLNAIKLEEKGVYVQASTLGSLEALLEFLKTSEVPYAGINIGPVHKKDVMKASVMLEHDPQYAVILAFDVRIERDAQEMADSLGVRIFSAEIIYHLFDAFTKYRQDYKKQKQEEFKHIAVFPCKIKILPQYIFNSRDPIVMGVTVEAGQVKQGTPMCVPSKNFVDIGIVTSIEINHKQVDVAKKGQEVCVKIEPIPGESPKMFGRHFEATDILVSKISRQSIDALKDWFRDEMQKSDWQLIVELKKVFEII
How it was run: (§1)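 Across three independent experiments, values are fold changes against the detergent-processed vehicle for each replicate, based on vsn-normalised intensities. The samples were Jurkat crude lysate treated with eight concentrations (0.1 to 10 mM) for 10 min at room temperature and then 3 min at 37 °C. Lysate was solubilised with 0.8% NP40 and benzonase, ultracentrifuged, and the supernatant analysed by TMT-labelled LC-MS/MS.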

[1] = target: T2, A0A087WUU7|Q96GX5|Q96GX5-3|Q96GX5-2 (UniProt Q96GX5)
T2 sequence (whole entry): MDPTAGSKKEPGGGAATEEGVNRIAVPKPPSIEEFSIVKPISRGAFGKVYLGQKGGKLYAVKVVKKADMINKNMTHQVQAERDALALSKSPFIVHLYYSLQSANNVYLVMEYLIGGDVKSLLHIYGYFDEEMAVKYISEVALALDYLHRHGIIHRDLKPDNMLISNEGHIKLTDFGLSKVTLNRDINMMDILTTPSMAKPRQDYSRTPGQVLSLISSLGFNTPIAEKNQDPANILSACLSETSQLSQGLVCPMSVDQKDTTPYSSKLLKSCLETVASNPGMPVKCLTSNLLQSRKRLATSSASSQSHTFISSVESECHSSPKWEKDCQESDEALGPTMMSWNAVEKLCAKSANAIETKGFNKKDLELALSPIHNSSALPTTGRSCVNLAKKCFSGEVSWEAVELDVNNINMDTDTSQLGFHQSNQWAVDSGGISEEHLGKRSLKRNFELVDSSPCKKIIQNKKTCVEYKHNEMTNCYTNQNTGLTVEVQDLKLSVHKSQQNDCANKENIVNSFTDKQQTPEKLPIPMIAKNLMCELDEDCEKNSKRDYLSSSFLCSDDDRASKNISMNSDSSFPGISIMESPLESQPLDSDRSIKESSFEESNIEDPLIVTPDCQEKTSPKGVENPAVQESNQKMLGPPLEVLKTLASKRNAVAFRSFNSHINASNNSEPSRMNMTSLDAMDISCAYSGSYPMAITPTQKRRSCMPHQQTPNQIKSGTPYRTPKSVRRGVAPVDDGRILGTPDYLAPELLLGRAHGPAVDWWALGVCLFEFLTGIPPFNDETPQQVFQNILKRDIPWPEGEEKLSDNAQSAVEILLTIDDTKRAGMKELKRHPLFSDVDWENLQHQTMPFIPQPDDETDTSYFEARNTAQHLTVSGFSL
How it was run: as §1

[2] = target: T3, A0A087WV73|P46087|P46087-2|P46087-4 (UniProt P46087)
T3 sequence (whole entry): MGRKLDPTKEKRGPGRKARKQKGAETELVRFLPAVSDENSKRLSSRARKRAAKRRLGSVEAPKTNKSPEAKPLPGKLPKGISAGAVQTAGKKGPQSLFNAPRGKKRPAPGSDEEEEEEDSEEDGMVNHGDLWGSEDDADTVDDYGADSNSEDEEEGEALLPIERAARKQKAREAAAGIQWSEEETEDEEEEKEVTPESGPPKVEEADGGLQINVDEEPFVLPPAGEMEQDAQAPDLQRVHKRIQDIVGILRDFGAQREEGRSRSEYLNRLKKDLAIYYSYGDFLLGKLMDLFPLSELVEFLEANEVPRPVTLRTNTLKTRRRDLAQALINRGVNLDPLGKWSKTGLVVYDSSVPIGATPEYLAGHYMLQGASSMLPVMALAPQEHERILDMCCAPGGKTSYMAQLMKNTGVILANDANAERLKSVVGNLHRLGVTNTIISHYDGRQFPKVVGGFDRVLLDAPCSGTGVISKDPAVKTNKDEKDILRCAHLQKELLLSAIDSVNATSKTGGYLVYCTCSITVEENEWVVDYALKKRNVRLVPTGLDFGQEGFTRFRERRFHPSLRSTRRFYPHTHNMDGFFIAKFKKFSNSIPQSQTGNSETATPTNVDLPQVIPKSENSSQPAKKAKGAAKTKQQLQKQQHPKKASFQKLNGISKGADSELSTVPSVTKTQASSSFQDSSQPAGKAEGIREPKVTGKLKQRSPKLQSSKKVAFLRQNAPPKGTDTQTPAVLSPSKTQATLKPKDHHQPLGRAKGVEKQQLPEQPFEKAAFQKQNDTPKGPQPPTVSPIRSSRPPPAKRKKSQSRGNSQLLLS
How it was run: as §1

A0A087WW88|Q9UQN3 = A0A087WW88|Q9UQN3 (UniProt Q9UQN3)
How it was run: as §1

A0A087WWS1|Q96FV9 = target: T4, A0A087WWS1|Q96FV9 (UniProt Q96FV9)
T4 sequence (whole entry): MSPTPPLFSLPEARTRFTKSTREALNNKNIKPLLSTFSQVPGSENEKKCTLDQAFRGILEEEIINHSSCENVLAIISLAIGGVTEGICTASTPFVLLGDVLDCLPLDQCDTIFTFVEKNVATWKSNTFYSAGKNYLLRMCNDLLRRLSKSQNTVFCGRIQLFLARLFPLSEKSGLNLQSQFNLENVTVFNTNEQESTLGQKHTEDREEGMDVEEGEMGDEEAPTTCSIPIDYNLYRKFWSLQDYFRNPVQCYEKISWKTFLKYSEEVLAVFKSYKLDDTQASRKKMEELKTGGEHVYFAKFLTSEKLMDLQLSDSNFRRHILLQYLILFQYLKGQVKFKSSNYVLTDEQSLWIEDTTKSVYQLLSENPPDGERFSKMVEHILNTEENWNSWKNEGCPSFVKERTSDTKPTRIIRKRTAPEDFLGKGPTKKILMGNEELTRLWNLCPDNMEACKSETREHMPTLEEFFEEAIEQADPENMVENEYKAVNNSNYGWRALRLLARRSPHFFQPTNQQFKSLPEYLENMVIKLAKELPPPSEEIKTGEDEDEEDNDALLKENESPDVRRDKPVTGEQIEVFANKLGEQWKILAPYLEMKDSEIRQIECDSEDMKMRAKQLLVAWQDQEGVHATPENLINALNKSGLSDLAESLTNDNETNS
How it was run: as §1

Sequence of A0A087WW88|Q9UQN3 (Q9UQN3 whole entry, one chain of several): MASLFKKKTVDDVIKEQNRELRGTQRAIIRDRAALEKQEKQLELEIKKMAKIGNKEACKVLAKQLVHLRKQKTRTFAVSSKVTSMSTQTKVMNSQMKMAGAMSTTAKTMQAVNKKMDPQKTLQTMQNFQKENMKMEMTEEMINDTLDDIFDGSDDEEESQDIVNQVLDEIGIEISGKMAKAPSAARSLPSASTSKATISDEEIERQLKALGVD

`Nc1ncnc2c1ncn2[C@@H]1O[C@H](COP(=O)(O)OP(=O)(O)NP(=O)(O)O)[C@@H](O)[C@H]1O` [adenylyl imidodiphosphate] gave an NP40-soluble protein abundance (A0A087WUT6|O60841; concentration: 6mM) of 1.01 ± 0.033, an NP40-soluble protein abundance (A0A087WUT6|O60841; concentration: 8mM) of 1.004 ± 0.0073 and an NP40-soluble protein abundance (A0A087WUT6|O60841; concentration: 10mM) of 0.997 ± 0.035. The NP40-soluble protein abundance ([1]; concentration: 1mM) was 1.01 ± 0.02, the NP40-soluble protein abundance ([1]; concentration: 2mM) was 1.07 ± 0.036 and the NP40-soluble protein abundance ([1]; concentration: 4mM) was 1.01 ± 0.044. For the same compound, the NP40-soluble protein abundance ([1]; concentration: 6mM) was 0.976 ± 0.023, the NP40-soluble protein abundance ([1]; concentration: 8mM) was 0.967 ± 0.011 and the NP40-soluble protein abundance ([1]; concentration: 10mM) was 0.991 ± 0.04. For the same compound, the NP40-soluble protein abundance ([2]; concentration: 1mM) was 1.04 ± 0.038, the NP40-soluble protein abundance ([2]; concentration: 2mM) was 1.12 ± 0.068 and the NP40-soluble protein abundance ([2]; concentration: 4mM) was 1.17 ± 0.05. For the same compound, the NP40-soluble protein abundance ([2]; concentration: 6mM) was 1.28 ± 0.067, the NP40-soluble protein abundance ([2]; concentration: 8mM) was 1.34 ± 0.094 and the NP40-soluble protein abundance ([2]; concentration: 10mM) was 1.43 ± 0.093. For the same compound, the NP40-soluble protein abundance (A0A087WW88|Q9UQN3; concentration: 1mM) was 1.03 ± 0.024, the NP40-soluble protein abundance (A0A087WW88|Q9UQN3; concentration: 2mM) was 1.03 ± 0.0098 and the NP40-soluble protein abundance (A0A087WW88|Q9UQN3; concentration: 4mM) was 1.03 ± 0.03. The NP40-soluble protein abundance (A0A087WW88|Q9UQN3; concentration: 6mM) was 1.04 ± 0.018, the NP40-soluble protein abundance (A0A087WW88|Q9UQN3; concentration: 8mM) was 1.03 ± 0.042 and the NP40-soluble protein abundance (A0A087WW88|Q9UQN3; concentration: 10mM) was 1.03 ± 0.014. The NP40-soluble protein abundance (A0A087WWS1|Q96FV9; concentration: 1mM) was 1.35 ± 0.15, the NP40-soluble protein abundance (A0A087WWS1|Q96FV9; concentration: 2mM) was 1.52 ± 0.22 and the NP40-soluble protein abundance (A0A087WWS1|Q96FV9; concentration: 4mM) was 1.64 ± 0.29. The NP40-soluble protein abundance (A0A087WWS1|Q96FV9; concentration: 6mM) was 1.86 ± 0.46, the NP40-soluble protein abundance (A0A087WWS1|Q96FV9; concentration: 8mM) was 1.96 ± 0.56 and the NP40-soluble protein abundance (A0A087WWS1|Q96FV9; concentration: 10mM) was 2.2 ± 0.76.

— the supplement of paper PMC6411743
